# Columns and labels:
# Assay in all cases: DAPPL (digital affinity profiling via proximity ligation, sequencing); 10 mM Tris-HCl pH 7.5, 50 mM NaCl, 1 mM DTT, 4% glycerol, room temperature, 30 min; GST-TFs on glutathione beads, 16-mer random dsDNA library, 0.1% formaldehyde crosslink after washing; high values mean tight binding
# FEV = molecular target: T1, FEV (Homo sapiens, UniProt Q99581 1-238); details: protein: recombinant; tags: N-terminal GST; dsDNA, one strand shown
# T1 sequence: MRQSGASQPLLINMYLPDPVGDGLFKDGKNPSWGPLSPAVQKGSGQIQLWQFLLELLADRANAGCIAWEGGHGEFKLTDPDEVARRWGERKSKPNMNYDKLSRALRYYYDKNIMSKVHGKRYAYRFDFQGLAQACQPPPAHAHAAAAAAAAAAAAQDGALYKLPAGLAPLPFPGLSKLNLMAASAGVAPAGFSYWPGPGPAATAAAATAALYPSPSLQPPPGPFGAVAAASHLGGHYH
# Method in brief: (§1)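 A tag-only sample was pooled with DNA-barcoded human transcription factors that had been expressed in yeast as GST fusions and captured on glutathione beads. The pools were incubated for 30 min at room temperature with 200 nmole of a random double-stranded 16-mer DNA library in Tris/NaCl/DTT/glycerol buffer, then washed, crosslinked with 0.1% formaldehyde, proximity-ligated (BsaI/T4 ligase, 1 h, 37 °C), PCR-amplified and sequenced on an Illumina NextSeq500. Binding signal is each hexamer's read frequency for a factor divided by its frequency for the tag-only sample.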
# ETV5 = ETV5 (Homo sapiens, UniProt P41161 1-510); details: protein: recombinant; tags: N-terminal GST; dsDNA, one strand shown
# Sequence of ETV5 (P41161 whole entry): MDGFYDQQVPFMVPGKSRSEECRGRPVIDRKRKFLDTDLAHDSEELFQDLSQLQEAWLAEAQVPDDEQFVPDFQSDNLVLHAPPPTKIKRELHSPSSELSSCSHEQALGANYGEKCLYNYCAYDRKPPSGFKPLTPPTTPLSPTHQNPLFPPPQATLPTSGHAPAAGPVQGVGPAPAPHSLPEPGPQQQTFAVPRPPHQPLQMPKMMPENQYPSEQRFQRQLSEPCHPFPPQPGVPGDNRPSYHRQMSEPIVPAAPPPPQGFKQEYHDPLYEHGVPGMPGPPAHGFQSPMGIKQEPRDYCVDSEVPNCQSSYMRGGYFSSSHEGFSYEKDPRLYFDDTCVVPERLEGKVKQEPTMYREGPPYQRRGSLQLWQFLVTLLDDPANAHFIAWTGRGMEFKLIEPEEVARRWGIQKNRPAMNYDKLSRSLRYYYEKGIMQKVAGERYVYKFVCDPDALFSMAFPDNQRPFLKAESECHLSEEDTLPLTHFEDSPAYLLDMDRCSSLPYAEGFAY
# Method in brief: as §1
# HSF1 = HSF1 (Homo sapiens, UniProt Q00613 1-529); details: protein: recombinant; tags: N-terminal GST; chain copies: 3; dsDNA, one strand shown
# Sequence of HSF1 (Q00613 whole entry): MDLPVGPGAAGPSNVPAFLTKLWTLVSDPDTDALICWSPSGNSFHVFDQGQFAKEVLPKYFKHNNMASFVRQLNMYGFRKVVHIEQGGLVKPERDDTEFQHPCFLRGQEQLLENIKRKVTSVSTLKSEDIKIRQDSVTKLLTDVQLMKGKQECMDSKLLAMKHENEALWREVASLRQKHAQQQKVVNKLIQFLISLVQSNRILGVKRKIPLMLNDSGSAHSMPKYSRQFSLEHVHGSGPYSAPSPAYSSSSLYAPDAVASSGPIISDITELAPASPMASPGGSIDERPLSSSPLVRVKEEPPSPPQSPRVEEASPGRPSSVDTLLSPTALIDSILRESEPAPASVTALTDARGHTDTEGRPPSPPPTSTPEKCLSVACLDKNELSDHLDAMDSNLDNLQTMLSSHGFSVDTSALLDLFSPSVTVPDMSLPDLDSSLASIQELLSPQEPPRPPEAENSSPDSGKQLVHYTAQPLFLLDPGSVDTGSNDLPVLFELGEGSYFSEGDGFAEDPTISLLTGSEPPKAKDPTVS
# Method in brief: as §1
# SPIC = molecular target: T2, SPIC (Homo sapiens, UniProt Q8N5J4 1-248); details: protein: recombinant; tags: N-terminal GST; dsDNA, one strand shown
# T2 sequence: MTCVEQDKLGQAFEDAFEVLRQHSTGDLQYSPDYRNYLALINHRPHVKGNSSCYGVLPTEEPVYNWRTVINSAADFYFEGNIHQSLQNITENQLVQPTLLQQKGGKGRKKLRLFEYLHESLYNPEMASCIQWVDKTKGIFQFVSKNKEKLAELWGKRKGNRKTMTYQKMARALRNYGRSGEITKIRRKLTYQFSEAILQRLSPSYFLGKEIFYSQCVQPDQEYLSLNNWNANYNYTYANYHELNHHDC
# Method in brief: as §1
# ELF4 = ELF4 (Homo sapiens, UniProt Q99607 1-663); details: protein: recombinant; tags: N-terminal GST; dsDNA, one strand shown
# Sequence of ELF4 (Q99607 whole entry): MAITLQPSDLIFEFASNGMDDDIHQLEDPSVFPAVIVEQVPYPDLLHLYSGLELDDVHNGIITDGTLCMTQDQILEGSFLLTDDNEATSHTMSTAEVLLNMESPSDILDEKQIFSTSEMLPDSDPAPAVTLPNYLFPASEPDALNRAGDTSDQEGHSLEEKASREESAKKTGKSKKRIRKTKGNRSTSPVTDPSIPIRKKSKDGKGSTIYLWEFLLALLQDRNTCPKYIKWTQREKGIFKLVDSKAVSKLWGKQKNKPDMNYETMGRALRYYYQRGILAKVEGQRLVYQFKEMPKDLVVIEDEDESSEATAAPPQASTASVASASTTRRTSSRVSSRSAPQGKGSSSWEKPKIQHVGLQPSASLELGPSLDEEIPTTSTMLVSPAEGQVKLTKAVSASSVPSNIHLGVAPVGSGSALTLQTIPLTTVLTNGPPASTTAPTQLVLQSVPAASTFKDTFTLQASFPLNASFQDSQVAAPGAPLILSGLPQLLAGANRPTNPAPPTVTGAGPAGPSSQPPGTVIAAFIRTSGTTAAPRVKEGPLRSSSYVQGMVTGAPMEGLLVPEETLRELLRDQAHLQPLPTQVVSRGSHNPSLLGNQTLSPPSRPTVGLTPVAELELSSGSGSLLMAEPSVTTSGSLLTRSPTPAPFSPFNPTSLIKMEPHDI
# Method in brief: as §1
# ELK4 = molecular target: T3, ELK4 (Homo sapiens, UniProt P28324-2 1-405); details: protein: recombinant; tags: N-terminal GST; dsDNA, one strand shown
# T3 sequence: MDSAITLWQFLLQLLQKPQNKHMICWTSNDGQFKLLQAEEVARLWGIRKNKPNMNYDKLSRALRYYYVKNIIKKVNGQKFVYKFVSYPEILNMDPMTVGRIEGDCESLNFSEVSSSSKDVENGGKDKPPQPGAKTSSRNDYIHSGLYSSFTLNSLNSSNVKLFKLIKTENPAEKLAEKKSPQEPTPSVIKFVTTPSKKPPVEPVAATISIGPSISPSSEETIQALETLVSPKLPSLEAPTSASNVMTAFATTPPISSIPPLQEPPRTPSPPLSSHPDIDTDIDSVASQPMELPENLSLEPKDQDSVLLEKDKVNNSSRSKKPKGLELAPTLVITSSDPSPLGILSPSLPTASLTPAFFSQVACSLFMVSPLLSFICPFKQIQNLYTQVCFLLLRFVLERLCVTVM
# Method in brief: as §1
# ETV2 = molecular target: T4, ETV2 (Homo sapiens, UniProt O00321 1-342); details: protein: recombinant; tags: N-terminal GST; dsDNA, one strand shown
# T4 sequence: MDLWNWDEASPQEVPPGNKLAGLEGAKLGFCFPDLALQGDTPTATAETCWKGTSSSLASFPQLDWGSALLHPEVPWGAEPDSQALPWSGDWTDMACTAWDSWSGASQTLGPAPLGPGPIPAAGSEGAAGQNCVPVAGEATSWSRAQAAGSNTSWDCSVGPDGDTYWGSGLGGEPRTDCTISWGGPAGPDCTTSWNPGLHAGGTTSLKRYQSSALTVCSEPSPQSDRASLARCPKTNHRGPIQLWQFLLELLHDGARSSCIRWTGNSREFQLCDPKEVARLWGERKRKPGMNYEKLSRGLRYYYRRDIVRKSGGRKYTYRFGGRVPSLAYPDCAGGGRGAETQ
# Method in brief: as §1
# ELF3 = molecular target: T5, ELF3 (Homo sapiens, UniProt P78545 1-371); details: protein: recombinant; tags: N-terminal GST; dsDNA, one strand shown
# T5 sequence: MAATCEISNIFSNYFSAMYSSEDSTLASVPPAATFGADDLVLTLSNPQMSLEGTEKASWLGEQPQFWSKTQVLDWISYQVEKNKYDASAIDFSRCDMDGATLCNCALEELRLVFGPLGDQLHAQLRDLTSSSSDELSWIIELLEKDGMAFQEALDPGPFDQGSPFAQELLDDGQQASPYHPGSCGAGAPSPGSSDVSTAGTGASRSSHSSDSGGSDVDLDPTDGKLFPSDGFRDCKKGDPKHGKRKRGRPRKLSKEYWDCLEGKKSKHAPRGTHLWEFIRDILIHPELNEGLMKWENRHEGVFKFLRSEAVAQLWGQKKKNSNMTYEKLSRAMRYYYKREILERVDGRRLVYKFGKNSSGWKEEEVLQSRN
# Method in brief: as §1
# ETV1 = ETV1 (Homo sapiens, UniProt P50549 1-477); details: protein: recombinant; tags: N-terminal GST; dsDNA, one strand shown
# Sequence of ETV1 (P50549 whole entry): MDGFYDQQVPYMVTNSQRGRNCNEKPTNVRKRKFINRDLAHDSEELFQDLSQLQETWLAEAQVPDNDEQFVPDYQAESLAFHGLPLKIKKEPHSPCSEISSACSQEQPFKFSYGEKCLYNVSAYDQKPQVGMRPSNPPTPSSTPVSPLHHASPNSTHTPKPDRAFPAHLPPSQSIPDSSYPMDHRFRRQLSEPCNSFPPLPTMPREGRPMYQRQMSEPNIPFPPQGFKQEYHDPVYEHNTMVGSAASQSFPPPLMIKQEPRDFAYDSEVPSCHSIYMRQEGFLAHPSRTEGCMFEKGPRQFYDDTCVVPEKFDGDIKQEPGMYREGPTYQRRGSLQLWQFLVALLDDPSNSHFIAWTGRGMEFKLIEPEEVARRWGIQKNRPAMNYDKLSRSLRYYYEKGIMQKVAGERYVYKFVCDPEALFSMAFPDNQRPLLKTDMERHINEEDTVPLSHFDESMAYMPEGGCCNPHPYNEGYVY
# Method in brief: as §1
sequence,measurement,setting,value
TGCCCC,binding signal,FEV,"1.36 fold enrichment (6-mer frequency, TF over GST control)"
same,binding signal,ETV5,"1.24 fold enrichment (6-mer frequency, TF over GST control)"
same,binding signal,HSF1,"1.01 fold enrichment (6-mer frequency, TF over GST control)"
same,binding signal,SPIC,"1.41 fold enrichment (6-mer frequency, TF over GST control)"
same,binding signal,ELF4,"1.26 fold enrichment (6-mer frequency, TF over GST control)"
same,binding signal,ELK4,"1.51 fold enrichment (6-mer frequency, TF over GST control)"
same,binding signal,ETV2,"1.21 fold enrichment (6-mer frequency, TF over GST control)"
same,binding signal,ELF3,"1.11 fold enrichment (6-mer frequency, TF over GST control)"
same,binding signal,ETV1,"1.19 fold enrichment (6-mer frequency, TF over GST control)"

# Source: PMC7862700, “An all-to-all approach to the identification of sequence-specific readers for epigenetic DNA modifications on cytosine”
